PubChem BioAssay
Active and inactive are the calls of the source.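 How the source made its calls, unless noted: active means inhibition above 20% together with a positive visual image hit; inconclusive means visual image hit but inhibition not above 20%; inactive means no visual image hit.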

What was measured:
[1] = inhibitors of TNFa-induced NFkB p65 translocation, primary screen, imaging, HUVEC, MLSMR starter and 10KST1 sets (AID 438); settings: HUVEC TNFa-induced p65 nuclear translocation; cell count: measured here: nuclei count (cytotoxicity indicator), at 2.08 µM; inhibition: at 2 µM, stronger effect = higher value, 0% TNFa-plus-vehicle, 100% no-TNFa wells;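 further: compound added about 3h40 before a 20 min TNFalpha stimulation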;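 on inhibition: signal is the nuclear over cytoplasmic p65 intensity ratio per well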
[2] = reduction of polyQ htt aggregates in cells – imaging, exon1htt(103Q)mCFP cells, high-content imaging, primary screen (AID 483;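 active means visual image review flags a hit and inhibition of aggregation exceeds 20%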;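 further: compound exposure lasted 3 days before fixation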;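 on nuclei count: percent of the per-plate median nuclei count of sample wells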); settings: exon1htt(103Q)mCFP cell line, aggregate imaging, at 2 µM; inhibition of aggregation: stronger effect = higher value; nuclei count: measured here: cell count, toxicity
[3] = endothelial E-selectin expression blockers – imaging, HUVEC, immunofluorescence, MLSMR starter and 10KST1 sets, primary screen (AID 487;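 active means visually confirmed hit in the image check and inhibition above 20%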;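 on inhibition: signal is fraction of cell area covered by stained E-selectin grains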;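 on nuclei count: 100% = median nuclei count of all wells on the same plate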); settings: HUVEC TNFalpha-induced E-selectin immunofluorescence imaging, at 2 µM; inhibition: stronger effect = higher value; nuclei count: measured here: cell number, toxicity
[4] = target: Voltage-gated potassium channel subunit beta-2 (Rattus norvegicus) (UniProt P62483); assay: inhibitors of rat Kvbeta2 reductase activity – biochemical, NADPH fluorescence, primary screen (AID 622;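 active means fluorescence slope higher than the sample average by over 3 SD, cut at about -0.22 in these data, passing the limit was not always enough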;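 further: slope of raw intensity against log time taken from 70 to 1610 s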); settings: recombinant KvBeta, 4-cyanobenzaldehyde reduction, at 10 µM, stronger effect = higher value
[5] = target: Voltage-gated potassium channel subunit beta-2 (Rattus norvegicus) (UniProt P62483); assay: enhancers of rat Kvbeta2 NADPH turnover – biochemical, NADPH fluorescence, primary screen (AID 623;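 active means NADPH fluorescence slope more negative than the mean of all samples by about 3 SD, 99.7% confidence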;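 further: fluorescence intensity change per second fitted from 20 to 320 s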); settings: Recombinant KvBeta, NADPH fluorescence decrease slope, 10 min; at 10 µM; stronger effect = lower value
[6] = target: Alpha-2C adrenergic receptor (Homo sapiens) (UniProt P18825); assay: compounds altering alpha2C-coupled GIRK flux – cell-based, HEK293 alpha2C/GIRK1/2, thallium flux, primary screen (AID 624;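 active means fluorescence slope after compound addition differing from the mean of all screened samples at 99.7% confidence, in either direction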;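 further: slope of fluorescence ratio to pre-addition baseline per second over 15 to 24 s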); settings: thallium flux BTC fluorescence, at 10 µM, actives lie on both sides
[7] = blockers of RIG-like receptor reporter activation – cell-based, Sendai virus stimulus, luciferase, 10K MLSCN set, TLR/RLR signaling modifier project, primary screen (AID 602276;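 active means inhibition at or above 50% at 10 µM; inactive means inhibition below 50%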;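 further: firefly luciferase from ISG56 promoter only with Renilla not read in this screen; 0% = Sendai virus plus DMSO and 100% = medium plus DMSO without virus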); settings: HEK293 RL24 IRF3 luciferase reporter, at 10 µM, stronger effect = higher value
[8] = TLR3 IRF3 reporter activation blockers – cell-based, poly I:C stimulus, luciferase, 10K MLSCN set, primary screen (AID 602277;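 active means inhibition of the reporter signal at or above 50%; inactive means inhibition below 50%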); settings: HEK293-TLR3 RL24 IRF3 luciferase reporter, at 10 µM, stronger effect = higher value

Voltage-gated potassium channel subunit beta-2 (Rattus norvegicus), sequence (P62483 whole entry, looked up): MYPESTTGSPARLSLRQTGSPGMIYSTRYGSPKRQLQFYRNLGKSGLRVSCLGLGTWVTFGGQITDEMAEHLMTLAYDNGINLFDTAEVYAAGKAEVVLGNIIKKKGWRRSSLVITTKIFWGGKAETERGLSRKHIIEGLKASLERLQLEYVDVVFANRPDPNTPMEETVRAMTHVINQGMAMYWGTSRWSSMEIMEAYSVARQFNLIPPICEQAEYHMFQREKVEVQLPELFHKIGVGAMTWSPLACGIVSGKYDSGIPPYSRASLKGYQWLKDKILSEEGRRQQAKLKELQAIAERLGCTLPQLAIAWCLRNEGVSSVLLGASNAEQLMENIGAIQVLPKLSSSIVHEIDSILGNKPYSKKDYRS
Alpha-2C adrenergic receptor (Homo sapiens), sequence (P18825 whole entry, looked up): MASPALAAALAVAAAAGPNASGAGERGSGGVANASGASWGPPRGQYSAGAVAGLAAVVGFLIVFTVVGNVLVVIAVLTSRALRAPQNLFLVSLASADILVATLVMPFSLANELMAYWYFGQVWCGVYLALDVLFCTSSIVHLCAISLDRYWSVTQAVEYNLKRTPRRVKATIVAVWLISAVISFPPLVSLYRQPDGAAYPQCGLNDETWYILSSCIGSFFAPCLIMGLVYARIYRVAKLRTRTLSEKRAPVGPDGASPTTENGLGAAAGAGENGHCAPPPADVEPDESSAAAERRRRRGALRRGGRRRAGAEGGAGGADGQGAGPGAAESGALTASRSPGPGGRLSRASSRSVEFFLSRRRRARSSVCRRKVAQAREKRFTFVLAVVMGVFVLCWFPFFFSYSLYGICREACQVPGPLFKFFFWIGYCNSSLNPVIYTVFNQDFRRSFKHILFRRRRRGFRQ

Structure (SMILES): C/C(N)=C(/C#N)C(=O)COC(=O)c1cc(C)n(-c2ccc(F)cc2)c1C
- cell count [1]: 717
- inhibition [1]: 10.2% (inactive)
- inhibition of aggregation [2]: 2.4% (inactive)
- nuclei count [2]: 116%
- inhibition [3]: -93.8% (inactive)
- nuclei count [3]: 146%
- fluorescence slope [4]: -0.487 (inactive)
- NADPH fluorescence slope [5]: 1.6e-05 (inactive)
- slope [6]: 0.00428 (inactive)
- inhibition [7]: 15.2% (inactive)
- inhibition [8]: -211% (inactive)

Structure (SMILES): CCOc1ccc(-c2cn(S(=O)(=O)c3cccc4nsnc34)nc2N)cc1
- cell count [1]: 316
- inhibition [1]: -6.1% (inactive)
- inhibition of aggregation [2]: 8% (inactive)
- nuclei count [2]: 107%
- inhibition [3]: -29.1% (inactive)
- nuclei count [3]: 66.8%
- fluorescence slope [4]: -0.484 (inactive)
- NADPH fluorescence slope [5]: -3.8e-05 (inactive)
- slope [6]: 0.00478 (inactive)
- inhibition [7]: 10.6% (inactive)
- inhibition [8]: 28.6% (inactive)

Structure (SMILES): CCN(CC)CCOc1cccc(C(C)C)c1
- cell count [1]: 657
- inhibition [1]: -5.3% (inactive)
- inhibition of aggregation [2]: -2.7% (inactive)
- nuclei count [2]: 104%
- inhibition [3]: 1.1% (inactive)
- nuclei count [3]: 76.3%
- fluorescence slope [4]: -0.393 (inactive)
- NADPH fluorescence slope [5]: -7.6e-05 (inactive)
- slope [6]: 0.00629 (inactive)
- inhibition [7]: 6.62% (inactive)
- inhibition [8]: 13.5% (inactive)

Structure (SMILES): COCCCN(C)C1CCN(C(=O)Nc2ccc(F)cc2)CC1
- cell count [1]: 610
- inhibition [1]: -1.3% (inactive)
- inhibition of aggregation [2]: -8.7% (inactive)
- nuclei count [2]: 108%
- inhibition [3]: -49.7% (inactive)
- nuclei count [3]: 102%
- fluorescence slope [4]: -0.582 (inactive)
- NADPH fluorescence slope [5]: -1.9e-06 (inactive)
- slope [6]: 0.00654 (inactive)
- inhibition [7]: 11% (inactive)
- inhibition [8]: 36.9% (inactive)

Structure (SMILES): COc1ccc(NC(=O)C(C)NS(=O)(=O)c2ccc(NC(C)=O)cc2)cc1Cl (centres undefined)
- cell count [1]: 788
- inhibition [1]: 2.8% (inactive)
- inhibition of aggregation [2]: -14.8% (inactive)
- nuclei count [2]: 105%
- inhibition [3]: 6.9% (inactive)
- nuclei count [3]: 113%
- fluorescence slope [4]: -0.34 (inactive)
- NADPH fluorescence slope [5]: 2.4e-05 (inactive)
- slope [6]: 0.00739 (inactive)
- inhibition [7]: 12.1% (inactive)
- inhibition [8]: 7.34% (inactive)

Structure (SMILES): Cc1cc(C)cc(OCC(=O)NC2=NCCS2)c1
- cell count [1]: 311
- inhibition [1]: -11.8% (inactive)
- inhibition of aggregation [2]: 2.3% (inactive)
- nuclei count [2]: 165%
- inhibition [3]: -76% (inactive)
- nuclei count [3]: 115%
- fluorescence slope [4]: -0.573 (inactive)
- NADPH fluorescence slope [5]: 1.2e-05 (inactive)
- slope [6]: 0.00659 (inactive)
- inhibition [7]: -3.94% (inactive)
- inhibition [8]: -24% (inactive)

Structure (SMILES): COc1cc(/C=N/n2cnnc2)ccc1OCC(=O)N1CCOCC1
- cell count [1]: 378
- inhibition [1]: -0.8% (inactive)
- inhibition of aggregation [2]: -5.1% (inactive)
- nuclei count [2]: 125%
- inhibition [3]: -4.3% (inactive)
- nuclei count [3]: 112%
- fluorescence slope [4]: -0.245 (inactive)
- NADPH fluorescence slope [5]: 7.4e-07 (inactive)
- slope [6]: 0.00585 (inactive)
- inhibition [7]: 5.73% (inactive)
- inhibition [8]: 19.7% (inactive)

Structure (SMILES): O=C(c1ccco1)N1CCN(C2=NS(=O)(=O)c3ccccc32)CC1
- cell count [1]: 596
- inhibition [1]: -18.6% (inactive)
- inhibition of aggregation [2]: -11.3% (inactive)
- nuclei count [2]: 105%
- inhibition [3]: -3% (inactive)
- nuclei count [3]: 104%
- fluorescence slope [4]: -0.463 (inactive)
- NADPH fluorescence slope [5]: -1.3e-05 (inactive)
- slope [6]: 0.00424 (inactive)
- inhibition [7]: 4.61% (inactive)
- inhibition [8]: 31.2% (inactive)

Structure (SMILES): CCOC(=O)c1cc2c(=O)n3ccccc3nc2n(CCCOC)c1=NC(C)=O
- cell count [1]: 657
- inhibition [1]: 11.2% (inactive)
- inhibition of aggregation [2]: 21.5% (inactive)
- nuclei count [2]: 94.4%
- inhibition [3]: -33.6% (inactive)
- nuclei count [3]: 82.5%
- fluorescence slope [4]: -0.133 (active)
- NADPH fluorescence slope [5]: 1.2e-05 (inactive)
- slope [6]: 0.00482 (inactive)
- inhibition [7]: 1.75% (inactive)
- inhibition [8]: 9.93% (inactive)

Structure (SMILES): CCOC(=O)N1CCC(N2CC34C=CC(O3)C(C(=O)O)C4C2=O)CC1 (centres undefined)
- cell count [1]: 811
- inhibition [1]: 4.4% (inactive)
- inhibition of aggregation [2]: 14.5% (inactive)
- nuclei count [2]: 106%
- inhibition [3]: -9.6% (inactive)
- nuclei count [3]: 114%
- fluorescence slope [4]: -0.552 (inactive)
- NADPH fluorescence slope [5]: 2.3e-05 (inactive)
- slope [6]: 0.00719 (inactive)
- inhibition [7]: 4.63% (inactive)
- inhibition [8]: 12.4% (inactive)

Structure (SMILES): Cc1ccc(C)c(S(=O)(=O)NCc2cccnc2)c1
- cell count [1]: 597
- inhibition [1]: -0.6% (inactive)
- inhibition of aggregation [2]: -6.9% (inactive)
- nuclei count [2]: 114%
- inhibition [3]: -89.8% (inactive)
- nuclei count [3]: 119%
- fluorescence slope [4]: -0.467 (inactive)
- NADPH fluorescence slope [5]: -5.5e-05 (inactive)
- slope [6]: 0.00658 (inactive)
- inhibition [7]: 141% (active)
- inhibition [8]: 100% (active)

Structure (SMILES): CCOc1ccc(Oc2nc(Nc3ccc(C)cc3)nc(N(C)C)n2)nn1
- cell count [1]: 619
- inhibition [1]: -0.3% (inactive)
- inhibition of aggregation [2]: 25.8% (inactive)
- nuclei count [2]: 71.1%
- inhibition [3]: -14.3% (inactive)
- nuclei count [3]: 106%
- fluorescence slope [4]: -0.491 (inactive)
- NADPH fluorescence slope [5]: -4.9e-05 (inactive)
- slope [6]: 0.00543 (inactive)
- inhibition [7]: -17.8% (inactive)
- inhibition [8]: 1.23% (inactive)

Structure (SMILES): c1ccc2c(c1)nc(NC1CCCCC1)c1nncn12
- cell count [1]: 446
- inhibition [1]: -0.5% (inactive)
- inhibition of aggregation [2]: 11.8% (inactive)
- nuclei count [2]: 55.9%
- inhibition [3]: -47.5% (inactive)
- nuclei count [3]: 113%
- fluorescence slope [4]: -0.595 (inactive)
- NADPH fluorescence slope [5]: -1.7e-05 (inactive)
- slope [6]: 0.0061 (inactive)
- inhibition [7]: 0.474% (inactive)
- inhibition [8]: 32.3% (inactive)

Structure (SMILES): COc1cccc(N2CCN(C(=O)C3C4C=CC5(CN(Cc6ccccc6Cl)C(=O)C35)O4)CC2)c1 (centres undefined)
- cell count [1]: 606
- inhibition [1]: -11.6% (inactive)
- inhibition of aggregation [2]: -3% (inactive)
- nuclei count [2]: 58.2%
- inhibition [3]: -66.5% (inactive)
- nuclei count [3]: 123%
- fluorescence slope [4]: -0.402 (inactive)
- NADPH fluorescence slope [5]: -3.2e-05 (inactive)
- slope [6]: 0.00266 (inactive)
- inhibition [7]: -0.268% (inactive)
- inhibition [8]: 13.1% (inactive)
